Compounds with a hit are over-represented: about 21% of the library has one in this group of screens.
CHX counter: Cycloheximide Counterscreen for Small Molecule Inhibitors of Shiga Toxin; cell reporter, cycloheximide protein synthesis inhibition counterscreen; max response, %; 12% of 300,000 active; in the data active = max response mostly above about 13%, no sharp cut-off; inactive = mostly below about 14%; also: read at 38.3 µM for the half of the compounds with a filed dose; 0% is about no effect
AMA1-RON2 inh: qHTS for Inhibitors of AMA1-RON; Towards Development of Antimalarial Drug Lead: Primary Screen; Potency, µM (highest dose often 58.2 µM), for the others: at the top dose activity change, negative = inhibition, actives largely listed as inhibitors; 0.2% of 360,000 active; Plasmodium falciparum AMA1 (3D7) - RON2 peptide interaction; AlphaScreen AMA1-biotinylated RON2 peptide binding;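 also: potency is read from the fitted curve at half-maximal effect; 0% = vehicle wells and -100% = peptide control; nearly all actives have a fitted effect of over 45% in size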
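AMA1 (3D7) with his tag at 25 nM final met compounds first, then biotinylated RON2 peptide at 25 nM; detection used donor plus acceptor beads, 10 µg/mL apiece, read by AlphaScreen after 30 min at room temperature.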
HCV inhibitor: qHTS Assay for Inhibitors of Hepatitis C Virus (HCV); Huh7.5.1 HCVcc-Cre infection, luciferase reporter, 44 h; Potency, µM (titrated, usually from 41.8 µM), for the others: at the top dose activity change, negative = inhibition, most hits filed as inhibitors; 3.4% of 340,000 active; also: potency is read from the fitted curve at half-maximal effect; % is scaled to controls: 0 for no effect and ±100 for the full control effect
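Whole-lifecycle infectious HCVcc-Cre system; cells 1,000/well, compound then virus (~0.5 moi) added 4 h after plating, 44 h culture. Luciferase read 15 sec following 15 min substrate incubation, room temp.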
Shiga toxin inh: A qHTS for Small Molecule Inhibitors of Shiga Toxin. Vero cells, Shiga toxin protein synthesis inhibition reporter. 9.2% of 290,000 active. inhibition, % at 38.7 µM. AID 2315, 2010; in the data active = inhibition mostly above about 28%, no sharp cut-off; inactive = mostly below about 43%; also: 0% is about no effect
Pf growth 48h: Primary qHTS for delayed death inhibitors of the malarial parasite plastid, 48 hour incubation; P. falciparum luciferase growth in erythrocytes, 48 h; Potency, µM (titrated, usually from 28.7 µM), for the others: at the highest dose activity change, negative = inhibition, hits mostly inhibitors; 5.9% of 310,000 active; also: potency is read from the fitted curve at half-maximal effect; % is scaled to controls: 0 for no effect and ±100 for the full control effect
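Here the parasites carry a stable luciferase gene and grow inside erythrocytes in Albumax-based RPMI medium with compound for one erythrocytic cycle. Activity is scored as loss of luminescent signal.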
Pf growth 96h: Primary qHTS for delayed death inhibitors of the malarial parasite plastid, 96 hour incubation. P. falciparum luciferase reporter growth, 96 h. Potency, µM (series often up to 28.7 µM), for inactives: top-dose activity change, negative = inhibition, hits mostly inhibitors. 6.9% of 320,000 active. AID 504834, 2011; also: potency is read from the fitted curve at half-maximal effect; % is scaled to controls: 0 for no effect and ±100 for the full control effect
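Two-generation exposure (96 h) targets delayed-death phenotype. Reporter parasites carrying integrated firefly luciferase, in red cells at 2% hematocrit and 0.05% parasitemia final, kept at 37 C, 5% CO2; luminescence loss indicates inhibition.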
Starred values were filed as active, the others as inactive; i = inactive; ? = inconclusive; / = not tested or not shown; + = active, no number. Unless noted, calls follow the shape of the dose curve; as a rule, active = well fitted curve in the direction sought with a large enough effect; inconclusive = small, poorly fitted or top-dose-only effect, or another doubt; inactive = no such curve, though single readings can be large; an effect the other way counts as inactive or inconclusive.

SMILES	CHX counter	AMA1-RON2 inh	HCV inhibitor	Shiga toxin inh	Pf growth 48h	Pf growth 96h
Cc1nn(C)c(C)c1CNC(=O)Nc1cccc(Cl)c1	57*	-17%	3%	114*	295%	?
Cc1oc2c(c1C(=O)c1ccc(Cl)cc1)C(=O)C(=O)c1ccccc1-2	6	-20%	10µM*	-2	?	?
Cn1cc([N+](=O)[O-])c(C(=O)Nc2ccc(C3CCCCC3)cc2)n1	46*	-5%	?	86*	33%	14%
O=c1cc2c(nn1Cc1ccccc1)-c1ccccc1CC2	10	-2%	7%	-11	?	?
CN(C)c1nnc(-c2ccc(Cl)cc2)o1	39*	14%	22%	49*	i	0%
CC(C)C(=O)N1CCN(c2ccccc2NC(=O)c2ccco2)CC1	-2	3%	7%	-6	4.7µM*	30%
CC(C)(C)C(=O)COC(=O)c1cccc(NC(=O)c2ccco2)c1	27*	-8%	-3%	27	4%	27%
COC(=O)c1sccc1NC(=O)COc1ccccc1Cl	33*	4%	-16%	+	46%	?
COc1ccc(C(=O)Nc2ccc(C(=O)N3CCCC3)cc2)cc1[N+](=O)[O-]	0	-4%	1%	12	?	64%
Cc1ccnc(NS(=O)(=O)c2ccc(NC(=O)CC(C)c3ccccc3)cc2)n1 (centres undefined)	-4	7%	1%	-8	13%	42%
C=CCOc1ccccc1CNCc1ccc(F)cc1	5	-7%	7%	-8	-13%	2.3µM*
CCOC(=O)C1CCN(Cc2cc(C(C)C)c(O)c(C(C)C)c2)CC1	-5	-12%	1%	14	?	0.41µM*
CC(=O)Nc1nc(C)c(CCC2OCCO2)c(=O)[nH]1	-4	-3%	?	-5	19%	17%
Cc1c(-c2cccc(Cl)c2)nc2ccccc2c1C(=O)OCC(=O)Nc1ccc2c(c1)OCO2	-6	-23%	?	1	?	2.1µM*
Cc1cc(OCC(O)CN2CCN(CCO)CC2)ccc1C(C)C (centres undefined)	0	6%	-14%	-8	-9%	9.3µM*
O=C(COc1ccccc1)Nc1nc2cc3c(cc2s1)OCO3	/	4%	?	/	/	/
CSCC[C@H](NC(=O)[C@@H]1CCCN1C(=O)CNC(=O)[C@H](CCCCN)NC(=O)[C@H](Cc1cnc[nH]1)NC(=O)[C@H](CO)NC(=O)[C@H](CC(C)C)NC(=O)[C@H](CCCNC(=N)N)NC(=O)[C@@H]1CCCN1C(=O)[C@H](CCCNC(=N)N)NC(=O)[C@H](CCC(N)=O)NC(=O)[C@H](CCCNC(=N)N)NC(=O)[C@H](CCCNC(=N)N)NC(=O)[C@H](Cc1ccccc1)NC(=O)[C@@H](N)CCCCN)C(=O)N1CCC[C@H]1C(=O)N[C@@H](Cc1ccccc1)C(=O)O	9	/	/	18	/	/
O=[N+]([O-])c1ccc(Cl)c(/C=N/N2CCN(c3ccccc3)CC2)c1	-3	?	-10%	11	-8%	20%
O=C(Cc1ccccc1)N1CCN(CC2CC=CCC2)CC1 (centres undefined)	12	?	7%	-8	25%	21%
CC1(C(=O)NS(=O)(=O)c2ccc(Cl)s2)CCN1C(=O)C1CCCCC1 (centres undefined)	/	5%	/	/	/	/
C=CCN(Cc1cccs1)C(=O)COc1ccc2c(c1)OCO2	/	-21%	18%	/	/	/
O=C(O)c1ccc(-c2nc(-c3ccc(Cl)cc3)cs2)cc1	32*	-2%	3%	81*	210%	358%
CCCCC(=O)Oc1c(S(=O)(=O)c2ccccc2)c(C)nn1C(C)(C)C	8	-16%	0%	-6	40%	9%
CSc1ccc(CN2CCC(CO)(Cc3ccc(Cl)cc3)CC2)cc1	-2	-4%	?	17	0%	?
CCCNC(=O)Cc1c(C)oc2ccccc12	1	8%	0%	-13	40%	-3%
SMILES	CHX counter	AMA1-RON2 inh	HCV inhibitor	Shiga toxin inh	Pf growth 48h	Pf growth 96h
Cc1cc(=O)c(C(=O)c2ccccc2)c(C)o1	/	-2%	10%	/	/	/
O=S1(=O)N[C@@H](Cc2ccccc2)COc2cccc(N3CCC[C@@H]3CO)c21	/	21%	/	/	/	/
CC1(C(=O)NS(=O)(=O)c2cccc(F)c2)CCN1C(=O)CC1CCCC1 (centres undefined)	/	-2%	/	/	/	/
CC(=O)O[C@@]12CO[C@@H]1C[C@H](O)[C@@]1(C)C(=O)[C@H](O)C3=C(C)[C@@H](OC(=O)[C@H](O)[C@@H](NC(=O)c4ccccc4)c4ccccc4)C[C@@](O)([C@@H](OC(=O)c4ccccc4)C12)C3(C)C (some centres undefined)	-1	0%	-6%	-7	0.074µM*	0.074µM*
O=c1oc2ccccc2c(NC2CCCCC2)c1NS(=O)(=O)c1ccc(Br)cc1	-12	-5%	-4%	-7	13%	10µM*
CCC(CC)NCC(O)COc1ccc(Br)cc1 (centres undefined)	-5	-13%	?	-11	3.7µM*	7.4µM*
Cc1ccc(C(=O)N[C@@H](C)CN2C3=NC[C@@H](Cc4ccccc4)N3C[C@H]2Cc2ccc(O)cc2)cc1Br	-2	-20%	-3%	-5	5.2µM*	2.9µM*
COc1cccc(C(=O)NCCS(=O)(=O)N2CCN(c3ccccc3)CC2)c1OC	/	0%	/	/	/	/
Cc1c(Cl)cccc1NC(=O)Nc1cc(C(C)(C)C)on1	6	7%	10µM*	26	10µM*	?
Cc1cccc(NC(=O)c2cc(S(=O)(=O)N3CCOCC3)cn2C)c1C	-2	-3%	12%	-4	7%	6.6µM*
CC(C)(C)NC(=O)CSc1nnc(C2CC2)n1-c1ccccc1	2	-8%	-1%	6	8%	2%
CN(C)c1ccc(NC(=O)CC2NCCNC2=O)cc1 (centres undefined)	-3	4%	22%	18	12%	0.21µM*
CCN(C[C@H]1N[C@@](Cc2ccccc2)(C(=O)OC)[C@H]2C(=O)N(C)C(=O)[C@@H]12)S(=O)(=O)c1ccc(OC)cc1	/	-1%	-9%	/	/	/
Cc1cccc(N2CCN(C(=O)c3cc(S(=O)(=O)N4CCCC4)cn3C)CC2)c1C	-1	0%	?	-5	9.3µM*	?
Cn1c(NC(=O)c2ccc(F)cc2)nc2ccccc21	31*	55%	-13%	40*	22%	-8%
O=C(Nc1ccc2nc(-c3ccco3)c(-c3ccco3)nc2c1)N1CCN(c2ccccn2)CC1	-5	?	7.9µM*	-3	?	-30%
C=CCc1cc(C)ccc1OCCOCCC(C(=O)OCC)C(=O)OCC	1	83%	1%	10	-21%	12µM*
Cc1ccc(Cc2c(-c3ccc(F)cc3)nc3cc(C)ccn23)cc1	/	-26%	/	/	/	/
O=C1NC[C@H](CCCCN2C[C@H](Cc3ccccc3)N(CCc3ccc(O)cc3)C(=O)C2=O)N(CC2CCCCC2)C1=O	/	0%	/	/	/	/

Source: PubChem (National Center for Advancing Translational Sciences (NCATS))
